Measurements from PubChem BioAssay (EPA / NIEHS).
Inconclusive results are not listed. Active and inactive are the calls of the source. The calls were made as follows: active = hit-call score of the fitted dose curve at least 0.9, where 1 is the maximum; inconclusive = response in the unintended direction; inactive = score below 0.9.

Experiments:
[1] = molecular target: human Rho Associated Coiled-coil Containing Protein Kinase 1 (ROCK1), ROCK1 (gene 6093) (UniProt Q13464); assay: NVS_ENZ_hROCK1: NovaScreen (NVS) Enzymatic Assay for human Rho Associated Coiled-coil Containing Protein Kinase 1 (ROCK1) (AID 2283214)
In short: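 Cell-free recombinant human ROCK1 activity assay; fluorescent substrate and product separated by electrophoretic mobility shift, read 1 h after dosing. Screened in duplicate at 25 uM; loss of signal versus DMSO baseline scored as inhibition.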

[2] = molecular target: human Sirtuin 1 (SIRT1), SIRT1 (gene 23411) (UniProt Q96EB6); assay: NVS_ENZ_hSIRT1: NovaScreen (NVS) Enzymatic Assay for human Sirtuin 1 (SIRT1) (AID 2283219)
Sequence of human Sirtuin 1 (SIRT1), SIRT1 (gene 23411) (Q96EB6 whole entry, looked up): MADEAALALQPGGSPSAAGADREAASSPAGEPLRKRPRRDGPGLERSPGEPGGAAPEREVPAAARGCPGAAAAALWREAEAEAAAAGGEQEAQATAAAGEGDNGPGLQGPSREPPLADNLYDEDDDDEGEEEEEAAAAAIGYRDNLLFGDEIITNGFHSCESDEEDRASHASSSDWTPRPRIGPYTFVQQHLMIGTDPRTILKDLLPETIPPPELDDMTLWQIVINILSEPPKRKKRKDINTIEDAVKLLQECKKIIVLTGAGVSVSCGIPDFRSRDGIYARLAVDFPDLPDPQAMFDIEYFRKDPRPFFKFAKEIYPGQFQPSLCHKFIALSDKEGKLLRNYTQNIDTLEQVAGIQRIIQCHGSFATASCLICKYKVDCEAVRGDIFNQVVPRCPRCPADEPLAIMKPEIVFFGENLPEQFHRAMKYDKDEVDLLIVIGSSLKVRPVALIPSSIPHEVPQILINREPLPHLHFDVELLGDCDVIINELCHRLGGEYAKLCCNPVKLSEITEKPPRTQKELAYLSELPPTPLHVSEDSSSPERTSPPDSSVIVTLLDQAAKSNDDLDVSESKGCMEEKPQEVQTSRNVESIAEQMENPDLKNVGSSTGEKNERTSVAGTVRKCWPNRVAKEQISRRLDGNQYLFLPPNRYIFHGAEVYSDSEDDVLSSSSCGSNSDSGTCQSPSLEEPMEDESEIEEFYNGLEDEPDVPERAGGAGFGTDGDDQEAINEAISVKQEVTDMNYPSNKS
In short: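 Cell-free recombinant SIRT1 with a fluorescent substrate; substrate and product separated by electrophoretic mobility shift and read by fluorescence intensity, 1 h after dosing. Primary screen at 25 uM in duplicate; hits re-run in concentration-response up to 50 uM, relative to DMSO.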

[3] = molecular target: human Protein Tyrosine Phosphatase Non-receptor Type 6 (PTPN6), PTPN6 (gene 5777) (UniProt P29350); assay: NVS_ENZ_hPTPN6: NovaScreen (NVS) Enzymatic Assay for human Protein Tyrosine Phosphatase Non-receptor Type 6 (PTPN6) (AID 2283210)
In short: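 Cell-free assay with recombinant PTPN6 expressed in SF9 cells, fluorescent substrate, product separated from substrate by electrophoretic mobility shift; read 1.33 hours after dosing. Primary screen in duplicate at 25 uM, actives retested in concentration series; DMSO baseline.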

[4] = molecular target: human Tropomyosin Receptor Kinase A (TRKA), NTRK1 (gene 4914) (UniProt P04629); assay: NVS_ENZ_hTrkA: NovaScreen (NVS) Enzymatic Assay for human Tropomyosin Receptor Kinase A (TRKA) (AID 2283224)
In short: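 Recombinant human TrkA activity read after 1 h by fluorescence with electrophoretic mobility shift separating substrate and product. Primary screen in duplicate at 25 uM; actives were rerun in concentration-response up to 50 uM. Loss of signal versus DMSO.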

[5] = molecular target: human Protein Tyrosine Phosphatase Receptor Type C (PTPRC), PTPRC (gene 5788) (UniProt P08575); assay: NVS_ENZ_hPTPRC: NovaScreen (NVS) Enzymatic Assay for human Protein Tyrosine Phosphatase Receptor Type C (PTPRC) (AID 2283212)
Sequence of human Protein Tyrosine Phosphatase Receptor Type C (PTPRC), PTPRC (gene 5788) (P08575 whole entry, looked up): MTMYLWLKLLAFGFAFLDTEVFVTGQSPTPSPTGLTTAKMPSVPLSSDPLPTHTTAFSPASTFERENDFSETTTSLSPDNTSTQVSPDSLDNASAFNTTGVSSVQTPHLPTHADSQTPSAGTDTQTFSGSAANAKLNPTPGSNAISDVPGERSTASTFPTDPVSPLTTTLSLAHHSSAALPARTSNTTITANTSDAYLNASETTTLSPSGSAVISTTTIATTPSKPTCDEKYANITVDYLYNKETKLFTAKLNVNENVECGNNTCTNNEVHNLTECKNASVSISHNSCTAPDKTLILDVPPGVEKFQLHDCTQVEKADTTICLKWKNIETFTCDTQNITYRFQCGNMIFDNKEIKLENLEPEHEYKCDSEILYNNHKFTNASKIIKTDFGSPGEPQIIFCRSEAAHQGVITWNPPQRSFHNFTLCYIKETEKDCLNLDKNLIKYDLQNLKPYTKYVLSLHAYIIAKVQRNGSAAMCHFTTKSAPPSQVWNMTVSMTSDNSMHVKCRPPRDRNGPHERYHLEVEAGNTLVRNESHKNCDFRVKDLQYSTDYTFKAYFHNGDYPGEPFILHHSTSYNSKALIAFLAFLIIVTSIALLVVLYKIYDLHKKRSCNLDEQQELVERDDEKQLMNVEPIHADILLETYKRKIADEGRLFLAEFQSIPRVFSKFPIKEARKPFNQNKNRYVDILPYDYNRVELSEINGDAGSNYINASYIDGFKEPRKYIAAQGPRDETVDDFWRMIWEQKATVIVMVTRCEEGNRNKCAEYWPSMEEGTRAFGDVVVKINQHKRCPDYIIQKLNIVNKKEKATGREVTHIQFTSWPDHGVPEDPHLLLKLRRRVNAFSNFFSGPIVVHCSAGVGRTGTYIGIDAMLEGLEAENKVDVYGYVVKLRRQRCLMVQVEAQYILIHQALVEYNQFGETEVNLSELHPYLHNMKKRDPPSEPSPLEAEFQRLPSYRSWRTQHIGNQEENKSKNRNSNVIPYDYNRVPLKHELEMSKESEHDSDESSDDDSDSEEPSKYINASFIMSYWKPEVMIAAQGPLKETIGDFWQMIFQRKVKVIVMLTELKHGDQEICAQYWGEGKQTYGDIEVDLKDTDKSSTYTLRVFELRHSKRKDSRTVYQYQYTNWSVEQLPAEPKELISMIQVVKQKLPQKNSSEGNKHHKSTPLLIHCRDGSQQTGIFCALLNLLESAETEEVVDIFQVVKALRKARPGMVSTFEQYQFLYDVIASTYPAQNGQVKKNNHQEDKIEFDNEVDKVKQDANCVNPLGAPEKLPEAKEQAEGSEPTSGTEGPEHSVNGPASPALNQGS
In short: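 Yeast-extracted human PTPRC used in a cell-free colorimetric enzyme activity read-out, 1 h after dosing. Primary screen in duplicate at 25 uM; actives rerun in concentration-response up to 50 uM, DMSO as baseline.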

[6] = molecular target: human Vascular Endothelial Growth Factor Receptor 2 (VEGFR2), KDR (gene 3791) (UniProt P35968); assay: NVS_ENZ_hVEGFR2: NovaScreen (NVS) Enzymatic Assay for human Vascular Endothelial Growth Factor Receptor 2 (VEGFR2) (AID 2283230)
Sequence of human Vascular Endothelial Growth Factor Receptor 2 (VEGFR2), KDR (gene 3791) (P35968 whole entry, looked up): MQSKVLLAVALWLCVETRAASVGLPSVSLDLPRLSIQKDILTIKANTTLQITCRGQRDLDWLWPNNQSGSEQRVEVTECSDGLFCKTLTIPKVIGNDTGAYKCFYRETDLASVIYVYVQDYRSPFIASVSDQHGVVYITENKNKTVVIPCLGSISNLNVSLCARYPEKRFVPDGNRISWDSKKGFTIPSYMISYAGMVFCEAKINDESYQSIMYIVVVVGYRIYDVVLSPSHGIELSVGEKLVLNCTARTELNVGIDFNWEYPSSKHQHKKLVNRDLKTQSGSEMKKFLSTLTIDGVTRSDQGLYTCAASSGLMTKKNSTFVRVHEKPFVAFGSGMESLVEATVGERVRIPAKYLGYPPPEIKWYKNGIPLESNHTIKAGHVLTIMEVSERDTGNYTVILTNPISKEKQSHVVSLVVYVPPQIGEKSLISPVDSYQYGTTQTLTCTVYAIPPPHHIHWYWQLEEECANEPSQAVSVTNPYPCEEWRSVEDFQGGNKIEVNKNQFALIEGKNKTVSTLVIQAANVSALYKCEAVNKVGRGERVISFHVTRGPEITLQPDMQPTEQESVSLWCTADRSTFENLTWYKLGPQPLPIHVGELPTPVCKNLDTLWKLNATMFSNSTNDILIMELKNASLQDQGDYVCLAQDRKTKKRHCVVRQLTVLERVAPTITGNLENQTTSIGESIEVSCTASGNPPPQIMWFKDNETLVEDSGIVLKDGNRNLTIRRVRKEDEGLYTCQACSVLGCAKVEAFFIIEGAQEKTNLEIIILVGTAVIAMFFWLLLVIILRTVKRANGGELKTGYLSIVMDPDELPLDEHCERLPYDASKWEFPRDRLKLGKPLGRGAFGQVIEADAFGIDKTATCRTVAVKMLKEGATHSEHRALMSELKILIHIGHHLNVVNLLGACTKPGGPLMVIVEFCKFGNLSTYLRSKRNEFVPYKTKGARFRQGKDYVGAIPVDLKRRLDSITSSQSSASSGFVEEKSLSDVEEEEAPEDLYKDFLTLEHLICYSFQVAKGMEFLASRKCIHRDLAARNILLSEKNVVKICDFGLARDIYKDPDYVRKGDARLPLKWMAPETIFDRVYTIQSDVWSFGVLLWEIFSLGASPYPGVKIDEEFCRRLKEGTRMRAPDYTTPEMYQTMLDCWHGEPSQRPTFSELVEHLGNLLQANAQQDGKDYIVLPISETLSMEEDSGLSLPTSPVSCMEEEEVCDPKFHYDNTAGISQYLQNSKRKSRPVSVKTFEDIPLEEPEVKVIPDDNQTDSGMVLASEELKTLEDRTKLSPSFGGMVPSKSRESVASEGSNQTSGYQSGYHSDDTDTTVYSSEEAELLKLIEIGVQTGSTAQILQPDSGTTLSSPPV
In short: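 Cell-free recombinant VEGFR2 kinase, fluorescent substrate with electrophoretic mobility-shift separation; read 1 h after dosing. Screened at 25 uM in duplicate, hits to concentration-response up to 50 uM; loss-of-signal versus DMSO.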

[7] = molecular target: rat Acetylcholinesterase (AChE), Ache (gene 83817) (UniProt P37136); assay: NVS_ENZ_rAChE: NovaScreen (NVS) Enzymatic Assay for rat Acetylcholinesterase (AChE) (AID 2283233)
In short: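 Rat brain membrane acetylcholinesterase activity measured colorimetrically 0.33 h after compound addition, loss of signal relative to DMSO. Primary screen in duplicate at 25 uM; actives re-run as concentration-response with 50 uM top concentration.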

[8] = molecular target: human Protein Tyrosine Phosphatase Non-receptor Type 9 (PTPN9), PTPN9 (gene 5780) (UniProt P43378); assay: NVS_ENZ_hPTPN9: NovaScreen (NVS) Enzymatic Assay for human Protein Tyrosine Phosphatase Non-receptor Type 9 (PTPN9) (AID 2283209)
In short: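 Sf9-expressed enzyme in a cell-free assay, fluorescence read 1.33 h after dosing with mobility-shift separation of substrate and product. Tested at 25 uM in duplicate, then up to 50 uM; signal loss versus DMSO.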

[9] = molecular target: rabbit Imidazoline 2 Central (I2C), CKB (gene 100009085) (UniProt P00567); assay: NVS_ENZ_rabI2C: NovaScreen (NVS) Enzymatic Assay for rabbit Imidazoline 2 Central (I2C) (AID 2283228)
Sequence of rabbit Imidazoline 2 Central (I2C), CKB (gene 100009085) (P00567 whole entry, looked up): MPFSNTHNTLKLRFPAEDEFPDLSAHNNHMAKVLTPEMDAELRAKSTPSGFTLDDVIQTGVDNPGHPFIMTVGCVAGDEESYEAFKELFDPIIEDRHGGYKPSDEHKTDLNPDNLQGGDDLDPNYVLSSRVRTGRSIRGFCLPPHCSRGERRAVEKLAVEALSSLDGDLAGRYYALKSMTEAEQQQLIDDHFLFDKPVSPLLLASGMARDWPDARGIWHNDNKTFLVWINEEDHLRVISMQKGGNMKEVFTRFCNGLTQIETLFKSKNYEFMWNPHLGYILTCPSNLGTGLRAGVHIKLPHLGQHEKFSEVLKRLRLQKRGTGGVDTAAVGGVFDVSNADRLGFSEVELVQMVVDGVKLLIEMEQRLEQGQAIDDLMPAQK
In short: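 Rabbit brain membranes, cell-free; readout by filter-based scintillation counting 1.5 hours after dosing, loss of signal vs DMSO. Initial duplicate test at 25 uM, then concentration-response with 50 uM top concentration.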

[10] = molecular target: rat Constitutive Nitric Oxide Synthase (CNOS), Nos1 (gene 24598) (UniProt P29476); assay: NVS_ENZ_rCNOS: NovaScreen (NVS) Enzymatic Assay for rat Constitutive Nitric Oxide Synthase (CNOS) (AID 2283236)
In short: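 Enzyme activity in rat brain membrane preparation, read 1 h after dosing by filter-based radiometric scintillation counting. Primary screen in duplicate at 25 uM; actives (e.g., ≥30% inhibition) then run in concentration-response up to 50 uM.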

[11] = molecular target: rat Catechol-O-Methyl Transferase (COMT), Comt (gene 24267) (UniProt P22734); assay: NVS_ENZ_rCOMT: NovaScreen (NVS) Enzymatic Assay for rat Catechol-O-Methyl Transferase (COMT) (AID 2283235)
Sequence of rat Catechol-O-Methyl Transferase (COMT), Comt (gene 24267) (P22734 whole entry, looked up): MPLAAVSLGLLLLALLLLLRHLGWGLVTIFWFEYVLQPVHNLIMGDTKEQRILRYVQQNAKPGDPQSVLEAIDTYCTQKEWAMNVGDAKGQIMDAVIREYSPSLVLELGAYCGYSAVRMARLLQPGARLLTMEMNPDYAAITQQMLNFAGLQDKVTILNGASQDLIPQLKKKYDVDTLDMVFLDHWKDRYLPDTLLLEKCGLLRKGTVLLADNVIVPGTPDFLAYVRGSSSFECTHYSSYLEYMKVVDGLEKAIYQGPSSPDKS
In short: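 Cell-free enzyme activity with protein extracted from rat dorsal striatum, measured by HPLC with absorbance detection. Compounds screened at 25 uM in duplicate; actives then run in concentration-response up to 50 uM, loss of signal versus DMSO.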

[12] = molecular target: rat Monoamine Oxidase, MAO-B, Central (MAOBC), Maob (gene 25750) (UniProt P19643); assay: NVS_ENZ_rMAOBC: NovaScreen (NVS) Enzymatic Assay for rat Monoamine Oxidase, MAO-B, Central (MAOBC) (AID 2283238)
Sequence of rat Monoamine Oxidase, MAO-B, Central (MAOBC), Maob (gene 25750) (P19643 whole entry, looked up): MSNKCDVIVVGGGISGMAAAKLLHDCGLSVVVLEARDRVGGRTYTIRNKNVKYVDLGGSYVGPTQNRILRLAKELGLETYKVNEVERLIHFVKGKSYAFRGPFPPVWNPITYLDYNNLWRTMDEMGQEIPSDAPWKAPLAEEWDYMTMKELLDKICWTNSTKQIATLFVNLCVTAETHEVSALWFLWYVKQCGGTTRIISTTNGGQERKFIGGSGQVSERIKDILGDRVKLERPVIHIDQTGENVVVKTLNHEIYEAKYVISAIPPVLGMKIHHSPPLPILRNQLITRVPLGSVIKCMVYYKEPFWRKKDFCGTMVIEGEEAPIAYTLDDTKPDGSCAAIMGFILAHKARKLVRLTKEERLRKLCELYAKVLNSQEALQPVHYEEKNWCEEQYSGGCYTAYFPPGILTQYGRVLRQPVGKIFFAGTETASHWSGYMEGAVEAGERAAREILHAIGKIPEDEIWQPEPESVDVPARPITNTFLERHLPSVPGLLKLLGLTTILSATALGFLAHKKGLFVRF
In short: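 Compounds were first tested in duplicate at 25 uM against MAO-B from rat brain tissue; those passing the inhibition threshold were retested in concentration series up to 50 uM. Radiodetection by scintillation counting at 1.17 h, analysed against DMSO baseline.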

[13] = molecular target: sheep Cyclooxygenase-2 (Cox2), PTGS2 (gene 443460) (UniProt P79208); assay: NVS_ENZ_oCOX2: NovaScreen (NVS) Enzymatic Assay for sheep Cyclooxygenase-2 (Cox2) (AID 2283231)
In short: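 Enzyme from ovine placenta, cell-free; colorimetric absorbance read 0.66 hour after dosing, loss of signal vs DMSO. Screened in duplicate at 25 uM, then concentration-response up to 50 uM.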

[14] = molecular target: human Vascular Endothelial Growth Factor Receptor 1 (VEGFR1), FLT1 (gene 2321) (UniProt P17948); assay: NVS_ENZ_hVEGFR1: NovaScreen (NVS) Enzymatic Assay for human Vascular Endothelial Growth Factor Receptor 1 (VEGFR1) (AID 2283226)
In short: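 Cell-free assay of recombinant human VEGFR1 kinase with substrate, measured 1 h after dosing; fluorescence with electrophoretic mobility-shift separation of substrate and product, referenced to DMSO; primary screen at 25 uM in duplicate, actives then run in concentration series.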

[15] = molecular target: human Sirtuin 2 (SIRT2), SIRT2 (gene 22933) (UniProt Q8IXJ6); assay: NVS_ENZ_hSIRT2: NovaScreen (NVS) Enzymatic Assay for human Sirtuin 2 (SIRT2) (AID 2283217)
Sequence of human Sirtuin 2 (SIRT2), SIRT2 (gene 22933) (Q8IXJ6 whole entry, looked up): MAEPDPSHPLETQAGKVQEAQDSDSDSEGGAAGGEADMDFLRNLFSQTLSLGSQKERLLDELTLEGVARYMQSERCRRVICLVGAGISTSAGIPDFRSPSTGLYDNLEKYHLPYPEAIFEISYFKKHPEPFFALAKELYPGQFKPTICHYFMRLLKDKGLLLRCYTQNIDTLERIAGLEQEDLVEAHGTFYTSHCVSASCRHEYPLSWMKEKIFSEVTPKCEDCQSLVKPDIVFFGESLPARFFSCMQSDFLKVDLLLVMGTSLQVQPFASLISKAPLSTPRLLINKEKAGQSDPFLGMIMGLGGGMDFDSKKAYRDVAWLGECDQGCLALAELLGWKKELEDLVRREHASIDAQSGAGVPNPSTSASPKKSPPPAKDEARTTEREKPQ
In short: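 Cell-free recombinant human SIRT2, fluorescent substrate with product separated by electrophoretic mobility shift, 1 hr. Screened in duplicate at 25 uM; hits rerun singly in concentration-response up to 50 uM, relative to DMSO.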

[16] = molecular target: human Sirtuin 3 (SIRT3), SIRT3 (gene 23410) (UniProt Q9NTG7); assay: NVS_ENZ_hSIRT3: NovaScreen (NVS) Enzymatic Assay for human Sirtuin 3 (SIRT3) (AID 2283222)
In short: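 Cell-free enzyme assay with recombinant protein and fluorescent substrate, product separated by electrophoretic mobility shift; read 1 hour after dosing. Screened in duplicate at 25 uM, then singleton concentration-response up to 50 uM; loss of signal versus DMSO.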

[17] = molecular target: human Tyrosine Protein Kinase Receptor Tie-2 (Tie2), TEK (gene 7010) (UniProt Q02763); assay: NVS_ENZ_hTie2: NovaScreen (NVS) Enzymatic Assay for human Tyrosine Protein Kinase Receptor Tie-2 (Tie2) (AID 2283225)
In short: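 Recombinant human Tie2 kinase activity was read cell-free by fluorescence with electrophoretic mobility shift, 1 hour after dosing. The screen used 25 uM in duplicate, then concentration-response up to 50 uM. Signal loss was scored against DMSO.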

[18] = test system: rat Monoamine Oxidase, MAO-A, Peripheral (MAOAP), gene 29253; assay: NVS_ENZ_rMAOAP: NovaScreen (NVS) Enzymatic Assay for rat Monoamine Oxidase, MAO-A, Peripheral (MAOAP) (AID 2283237)
In short: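 Rat liver mitochondrial membranes served as the MAO-A source, with enzyme activity measured by radiometric scintillation counting 1.17 hours after dosing. Loss of signal was fitted against DMSO; primary screen used 25 uM in duplicate, follow-up used concentration series.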

[19] = molecular target: Tyrosine-protein phosphatase non-receptor type 13 (Homo sapiens) (UniProt Q12923); assay: NVS_ENZ_hPTPN13: NovaScreen (NVS) Enzymatic Assay for human Protein Tyrosine Phosphatase Non-receptor Type 13 (PTPN13) (AID 2283205)
In short: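 Cell-free assay of recombinant human PTPN13 with a fluorescent substrate, product separated by electrophoretic mobility shift and read 0.5 h after dosing. Primary screen at 25 uM in duplicate, then concentration-response up to 50 uM. Loss of signal fitted against DMSO.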

[20] = molecular target: human Raf-1 Proto-Oncogene, serine/threonine Kinase (RAF1), RAF1 (gene 5894) (UniProt P04049); assay: NVS_ENZ_hRAF1: NovaScreen (NVS) Enzymatic Assay for human Raf-1 Proto-Oncogene, serine/threonine Kinase (RAF1) (AID 2283216)
In short: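 Cell-free recombinant kinase with specific fluorescent substrate, product separated by electrophoretic mobility shift; read 1 h after dosing. Primary screen at 25 uM in duplicate; hits then run in concentration-response up to 50 uM, fitted as loss of signal versus DMSO.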

CCOc1ccc(C(C)(C)COCc2cccc(Oc3ccccc3)c2)cc1
outcome [1]: inactive | outcome [2]: inactive

CCOS(=O)(=O)OCC
outcome [3]: inactive

O=[N+]([O-])c1ccccc1
outcome [4]: inactive

CCCCN(CCCC)SN(C)C(=O)Oc1cccc2c1OC(C)(C)C2
AC50 [5]: 7.97 µM (active) | outcome [6]: inactive | AC50 [7]: 1.13 µM (active)

ClC1=C(Cl)C2(Cl)C3C(Cl)C(Cl)CC3C1(Cl)C2(Cl)Cl (centres undefined)
outcome [4]: inactive | outcome [6]: inactive

OCC1CO1 (centres undefined)
outcome [8]: inactive

Cc1ccc(N)cc1N
AC50 [5]: 32.2 µM (active) | outcome [9]: inactive | AC50 [10]: 6.59 µM (active)

Cc1ccc([N+](=O)[O-])cc1C
outcome [1]: inactive | outcome [2]: inactive

CC(Cc1ccc(OCC(=O)O)cc1)NCC(O)c1csc(C(F)(F)F)n1 (centres undefined)
outcome [11]: inactive

[N-]=[N+]=[N-]
outcome [3]: inactive | outcome [10]: inactive | outcome [12]: inactive

O=P(Oc1ccccc1)(Oc1ccccc1)Oc1ccccc1
outcome [1]: inactive

O=[N+]([O-])c1ccc(Cl)c(Cl)c1
AC50 [13]: 18.5 µM (active)

Cc1ccc2c(c1N)C(=O)c1ccccc1C2=O
AC50 [14]: 25 µM (active)

CC(C)(C)c1ccc(O)cc1
outcome [14]: inactive

ClC(Cl)(Cl)c1ccccc1
outcome [10]: inactive | outcome [12]: inactive

CSC(C)(C)C=NO
outcome [15]: inactive | outcome [2]: inactive | outcome [16]: inactive | outcome [17]: inactive | outcome [11]: inactive

CCCCc1ccccc1
outcome [11]: inactive

Nc1ccc2ccccc2c1
AC50 [5]: 12.3 µM (active) | AC50 [9]: 13.7 µM (active) | AC50 [13]: 7.93 µM (active)

ClC(Cl)c1ccccc1
outcome [3]: inactive | outcome [18]: inactive

Cc1ccc(O)cc1C
outcome [5]: inactive | outcome [18]: inactive | AC50 [12]: 47 µM (active)

CC1(C)CN=C(NN=C(/C=C/c2ccc(C(F)(F)F)cc2)/C=C/c2ccc(C(F)(F)F)cc2)NC1
outcome [17]: inactive | AC50 [13]: 17.4 µM (active)

O=c1ssc(Cl)c1Cl
outcome [17]: inactive | outcome [6]: inactive

CCCCCCCc1ccc(O)cc1
AC50 [12]: 25 µM (active)

c1ccc(OP(Oc2ccccc2)Oc2ccccc2)cc1
outcome [19]: inactive | outcome [13]: inactive

Nc1cc2c3c(c1)C(c1ccccc1)=N[C@@H](NC(=O)c1cccnc1)C(=O)N3CC2
outcome [7]: inactive

CCCN(CCC)c1c([N+](=O)[O-])cc(C(C)C)cc1[N+](=O)[O-]
outcome [6]: inactive

O=P1(N(CCCl)CCCl)NCCCO1 (centres undefined)
outcome [5]: inactive | outcome [2]: inactive | outcome [17]: inactive

CC(C)(C)OOC(C)(C)C
outcome [19]: inactive | outcome [3]: inactive | outcome [20]: inactive | outcome [17]: inactive | AC50 [12]: 13.1 µM (active)

CN(C)C(=O)Cl
AC50 [8]: 41.7 µM (active) | outcome [3]: inactive

CC(Cl)(Cl)C(=O)O
outcome [2]: inactive

Cc1cccc(N)c1
outcome [9]: inactive | outcome [6]: inactive

O=C(O)C1C(C(=O)O)C2(Cl)C(Cl)=C(Cl)C1(Cl)C2(Cl)Cl (centres undefined)
outcome [3]: inactive

CCC(C)(C)c1ccc(O)cc1
AC50 [8]: 42.1 µM (active)

c1nc[nH]n1
outcome [3]: inactive
